High-throughput results as filed in PubChem.
HSD17B inhib – inhibitors of human HSD17B10 dehydrogenase. recombinant HSD17B10, NADH fluorescence kinetic. Potency, µM (doses to about 57.1 µM), for inactives: top-dose activity change, negative = inhibition, most hits filed as inhibitors. 7.6% of 75,000 active;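 note: the protocol describes HADH2 (HSD17B10) and not the HSD17B4 of the title; potency is the fitted concentration of half-maximal effect; % is set by controls: 0 for no effect and ±100 for the full control effect; nearly all actives have a fitted effect of over 70% in size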
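20 nM HADH2, pH 9.0 Tris/Tween; cpd preinc 15 min RT; start w/ 1 mM NAD+ + 90 uM b-hydroxybutyryl-CoA; kinetic fluor ex360/em450 q30s x 4 min; delta last-first.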
4-MU autofl – compounds fluorescent in 4-MU spectral region; compound autofluorescence, 340/450 nm, 4-MU equivalents; stronger effect = higher value; AID 589; max dye-equivalent concentration, M; 11% of 59,000 active; in the data active = max dye-equivalent concentration above about 10 nM; inconclusive = mostly about 1.1 nM to 9.6 nM
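Compounds in 100 mM Tris, pH 8.0, sat 15 min at room temperature before fluorescence was read at 340 nm excitation/450 nm emission; a per-plate six-point 4-MU standard curve converted signals to dye-equivalent concentration at each compound concentration.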
HADH2 inhib – inhibitors of human HADH2 dehydrogenase. Q99714. recombinant HADH2, NADH fluorescence, beta-hydroxybutyryl-CoA. Potency, µM (top dose mostly 57.1 µM), inactives show at the top dose activity change, negative = inhibition, usual class: inhibitors. 3.4% of 73,000 active. AID 886; note: potency is the fitted concentration of half-maximal effect; % is set by controls: 0 for no effect and ±100 for the full control effect; nearly all actives have a fitted effect of over 60% in size
Target sequence (Q99714 whole entry, looked up, one chain of several): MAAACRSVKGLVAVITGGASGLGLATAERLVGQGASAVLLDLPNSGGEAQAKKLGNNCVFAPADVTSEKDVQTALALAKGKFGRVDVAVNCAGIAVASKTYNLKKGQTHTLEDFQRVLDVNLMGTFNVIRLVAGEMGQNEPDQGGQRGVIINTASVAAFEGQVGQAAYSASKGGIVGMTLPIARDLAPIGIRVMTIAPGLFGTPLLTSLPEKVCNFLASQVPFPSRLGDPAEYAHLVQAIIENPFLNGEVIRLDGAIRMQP
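20 nM HADH2 + cpd, 15 min RT; add 1 mM NAD+/90 uM beta-hydroxybutyryl-CoA; kinetic fluorescence 360/450 nm, 4 min. Tris-HCl pH 9.0, 0.01% Tween-20.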
A350 fluor – A350 region autofluorescence; Compound autofluorescence, 340/450 nm, Alexa 350 dye-equivalents; stronger effect = higher value; max dye-equivalent concentration, M; 11% of 59,000 active; AID 590; in the data active = max dye-equivalent concentration above about 10 nM; inconclusive = mostly about 1.1 nM to 9.6 nM
AID923 – qHTS Assay for Allosteric/Competitive Inhibitors of Caspase-1: Spectroscopic Profiling in AFC Spectral Region; 1.1% of 75,000 active; Potency, µM (top dose mostly 57.5 µM), for inactives: top-dose fluorescence increase, usual class: activators; compound fluorescence, AFC spectral region (405/520 nm); note: potency is the fitted concentration of half-maximal effect; 0% is about no effect
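Titrations up to 57 uM read every 20 sec for 3 min (405/520 nm) with 50 nM caspase 1 and 5 uM Ac-WEHD-AFC, pH 7.5 HEPES buffer. Fluorescence-vs-time intercept gave baseline, scaled against on-plate AFC standard.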
* = called active by the depositor; i = inactive; ? = inconclusive; . = no result shown; [ ] = another dose, or the depositor's remark. The list is not random: actives were taken first. Their share in the collection is about 13%. Unless noted, calls come from the whole dose curve; as a rule, active = well fitted curve in the direction sought with a large enough effect; inconclusive = small, poorly fitted or top-dose-only effect, or another doubt; inactive = no such curve, though single readings can be large; an effect the other way counts as inactive or inconclusive.

SMILES	HSD17B inhib	4-MU autofl	HADH2 inhib	A350 fluor	AID923
O=C1NC(=O)C2(Cc3ccccc3N3CCCC32)C(=O)N1c1ccccc1 (stereo not given)	?	1.9e-08M*	1%	2.1e-08M*	19%
CC(C)C(=O)CP(=O)(O)O	9%[11.4 µM]	i	4%[11.4 µM]	i	1%[11.5 µM]
C[C@@H](CO)NC(=O)[C@H]1C=C2c3cccc4[nH]cc(c34)C[C@H]2N(C)C1	.	?	40µM*	?	.
CC(C)(C)[C@@]1(O)C[C@@H]2OC(=O)C[C@@]23C(=O)O[C@H]2OC(=O)[C@@H](O)[C@]231	.	i	2%	i	.
CCOC(=O)c1cncn1C(C)c1ccccc1 (stereo not given)	11%	i	19%	?	1%
O=C(O)C[C@H]1OCC=C2CN3CC[C@]45c6ccccc6N[C@@H]4[C@H]1[C@H]2C[C@H]35	2%[11.4 µM]	i	0%[11.4 µM]	i	-1%[11.5 µM]
Oc1ccc2c3c1O[C@@H]1[C@@H](O)CC[C@]4(O)[C@H](C2)N(CC2CCC2)CC[C@@]314	11%	i	-10%	i	-1%
Cc1c([C@@H](C)[C@H]2NC[C@H](C)C[C@@H]2O)ccc2c1C[C@@H]1[C@H]2CC=C2C[C@@H](O)CC[C@@]21C	8%[11.4 µM]	i	-4%[11.4 µM]	i	-2%[11.5 µM]
CCCCCC[C@H]1C(=O)O[C@@H](C)[C@H](NC(=O)c2cccc(NC=O)c2O)C(=O)O[C@@H](C)[C@@H]1OC(=O)CC(C)C	.	?	4%	?	.
CN1C(=O)N(C)C(=O)C2(Cc3cc(N)ccc3N3CCN(c4ccccc4F)CC32)C1=O (stereo not given)	8%	i	-3%	i	-1%
CC[C@@H](CO)NC(=O)[C@H]1C=C2c3cccc4[nH]cc(c34)C[C@H]2N(C)C1	32µM*	.	32µM*	.	13%
CC[C@@H]1CN2CC[C@@H]1C[C@H]2[C@@H](O)c1ccnc2ccc(OC)cc12	.	i	-6%	i	.
CC[C@H](CO)NC(=O)[C@H]1C=C2c3cccc4[nH]cc(c34)C[C@@H]2N(C)C1	13µM*	5.2e-08M*	16µM*	4.7e-08M*	3%[25.7 µM]
CN1C[C@H](CO)C=C2c3cccc4[nH]cc(c34)C[C@@H]21	13µM*	4.3e-08M*	13µM*	3.9e-08M*	5%[25.7 µM]
CN1C[C@H](CNC(=O)OCc2ccccc2)C[C@H]2c3cccc4c3c(cn4C)C[C@@H]21	-5%	i	4%	i	1%
CCN1C[C@@]2(COC(=O)c3ccccc3N3C(=O)C[C@H](C)C3=O)CC[C@H](OC)[C@@]34[C@@H]5CC6[C@@H](OC)C[C@@](O)([C@H]5[C@H]6OC)C(O)([C@@H]13)[C@@H](OC)[C@H]24	.	i	6%	i	.
COc1cc2c(cc1OC)[C@@]13CCN4CC5=CCO[C@H](CC(=O)O)[C@@H]([C@H]1N2)[C@H]5C[C@H]43	3%[11.4 µM]	i	1%[11.4 µM]	i	0%[11.5 µM]
C[C@@]12CC[C@H]3[C@@H](CCC4=CC(=O)CC[C@]43C)[C@H]1CCC2=O	.	i	-17%	i	.
CCOC(=O)c1cc2c(cn1)[nH]c1ccccc12	.	1.2e-08M*	.	1.5e-08M*	.
CCC(CO)NC(=O)C1C=C2c3cccc4[nH]cc(c34)CC2N(C)C1 (stereo not given)	25µM*	.	.	.	7%
COC(=O)c1cc2c(cn1)[nH]c1ccccc12	25µM*	?	?	?	1%
CN1CC(CO)=C[C@H]2c3cccc4[nH]cc(c34)C[C@H]21	?	.	.	.	12%
CC(C)[C@@]1(NC(=O)[C@@H]2C=C3c4cccc5[nH]cc(c45)C[C@@H]3N(C)C2)O[C@]2(O)[C@H]3CCCN3C(=O)[C@H](Cc3ccccc3)N2C1=O	.	1.2e-08M*	?	?	.
CO[C@@H](C)[C@](O)(C(=O)OC1=CCN2CC[C@H](O)[C@H]12)C(C)C	.	i	10%	i	.
C[C@@H](Cc1ccc(O)cc1)NC[C@@H](O)c1cc(O)cc(O)c1	-7%[25.6 µM]	i	?	i	.
C[C@@H]1O[C@H]1P(=O)(O)O	5%	i	-6%	i	-4%
